Hits are enriched below; roughly 1.7% of the tested compounds scored in any of these assays.
aDG glyco up = alpha-DG glycosylation activation; Pro5-aDG cells, alpha-DG glycosylation AlphaScreen (IIH6); 0% Pro5, 100% B10-LARGE cell signal; activation, % at 10 µM; 360,000 compounds, 0.22% hits; AID 624168;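 active = activation of at least 8% versus controls, or a plate z-score of at least 8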;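 also: Pro5 are CHO cells carrying HIG-tagged alpha-DG that lacks glycosylation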
Cardio protect = myocardial damage modulation in H9c2 cells; H9c2 cardiomyocytes, H2O2 injury protection, ATPLite, 2 h; protection from H2O2 cell death, % at 20 µM; 360,000 compounds, 0.63% hits;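 active = compounds giving at least 50% protection of heart cells from peroxide-induced death in the single-dose screen, raw or plate-pattern-corrected value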
Vif inh = blocks HIV Vif function; HEK293T cells, Vif self-association by quenched fluorescence, imaging, 24 h; inhibition, % at 7.49 µM; 340,000 compounds, 0.35% hits; AID 602346; in the data active = inhibition above about 50%, passing the limit was not always enough
ARNT-TACC3 inh = ARNT/TACC3 interaction disruption. AID 623870. AlphaScreen His-ARNT PAS-B/GST-TACC3 binding, luminescence; TACC3 fragment carries E629A point mutation. inhibition, % at 9.99 µM. 390,000 compounds, 0.66% hits. Q9Y6A5;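 active = mean inhibition of replicates at least 50% and at least half of replicates each reaching 50%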
N-glyco inh = blocks N-linked glycosylation in D54 reporter cells; reporter increase, % at 12.5 µM; D54 ERlucT glycosylation luciferase reporter, 24 h; percent of 100 nM tunicamycin response; 360,000 compounds, 0.23% hits; AID 588692;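 active = mean luciferase reporter signal, scaled so untreated is 0 and the glycosylation-blocking control 100, at or above a set limit in every replicate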;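 also: luciferase carries N-glycosylation sites so blocking glycosylation raises the light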
Large screens that a line does not name were inactive.

Oc1c(Cl)cc(Cl)c2cccnc12	none (no result: ARNT-TACC3 inh)
Cc1ccc2c(c1)N(Cc1cccc(Cl)c1)C(=O)c1cccnc1O2	none
COC(=O)c1ccc(NC(=O)CSc2nn3c(=O)c(C)nnc3s2)cc1	ARNT-TACC3 inh 60
O=C(O)c1ccccc1OC(C(=O)Nc1cc(Cl)cc(Cl)c1)c1ccccc1 (configuration not stated)	N-glyco inh 29.4
COc1cc2c(cc1OC)C(c1ccccc1)N(C(=O)CSCC(=O)O)CC2 (configuration not stated)	none
O=C(CSc1ncccn1)N1CCc2ccccc2C1	none
CC(=O)N(NC(=O)c1ccccc1Cl)C1CC(=O)N(c2ccc(C)cc2)C1=O (configuration not stated)	ARNT-TACC3 inh 47
C[C@H](NC(=O)C[C@H]1CC[C@H]2[C@@H](COC[C@@H](O)CN2C)O1)c1ccccc1	none (no result: aDG glyco up, Cardio protect, Vif inh, N-glyco inh)
O=C(Nc1ccc(N2CCN(C(=O)c3ccc(Cl)cc3)CC2)cc1)c1ccc2c(c1)OCCO2	aDG glyco up 4.0
COc1ccccc1-c1cn(CC[C@@H]2CC[C@H](NC(=O)Cc3ccccn3)[C@H](CO)O2)nn1	none (no result: aDG glyco up, Cardio protect, Vif inh, N-glyco inh)
O=C(CSc1ccc2nnc(-c3ccncc3)n2n1)Nc1ccc2c(c1)OCO2	none
COc1c(Br)cc(Br)cc1/C=N/NC(=O)c1cccnc1	N-glyco inh 30
Oc1ccc(C=NNc2ccccn2)c(O)c1	ARNT-TACC3 inh 60
Cc1cc(NC(=O)COc2ccccc2C)no1	none
Cc1ccc(-c2[nH]c3cc(C(N)=O)ccc3c(=O)c2O)cc1	Cardio protect 63
CO[C@@H]1CN(C)C(=O)c2ccc(NC(=O)NC(C)C)cc2OC[C@H](C)N(C(=O)CN(C)C)C[C@H]1C	none (no result: aDG glyco up, Cardio protect, Vif inh, N-glyco inh)
O=c1cnnc(N/N=C/c2cccs2)[nH]1	ARNT-TACC3 inh 62
Cc1cc(Br)cc(C=Nc2ccc(N3CCOCC3)cc2)c1O	Cardio protect 84.0
Cn1c(=O)c2c(nc(NCCCO)n2C/C=C/c2ccccc2)n(C)c1=O	Cardio protect 62
COc1ccc(S(=O)(=O)Nc2ccc3c(c2)[C@@H]2C[C@@H](CC(=O)O)O[C@H](CO)[C@@H]2O3)cc1	none (no result: aDG glyco up, Cardio protect, Vif inh, N-glyco inh)
O=S(=O)(Nc1ccc(Cl)cc1)c1cccc2cccnc12	ARNT-TACC3 inh 37.8
CS(=O)(=O)c1ccc(-c2cnc3c(NC=O)cc(-c4ccsc4)cn23)cc1	Cardio protect 81.2 (no result: ARNT-TACC3 inh)
CCN(CC)S(=O)(=O)c1ccc(N/N=C/c2ccc(O)cc2O)nc1	Cardio protect 78, ARNT-TACC3 inh 46
CCOC(=O)C1CCCN(C(=O)c2cc(S(=O)(=O)N(C)C)ccc2N2CCCC2)C1 (configuration not stated)	Vif inh 56
COc1ccc(CN2CCN(c3ncnc4scc(-c5ccc(F)cc5)c34)CC2)cc1	ARNT-TACC3 inh 48.0
COc1cc2[nH]c(=O)n(CCCC(=O)NC3CCCCC3)c(=O)c2cc1OC	Vif inh 55
C[C@@H]1CN([C@@H](C)CO)C(=O)c2c(c3ccccc3n2C)-c2ccccc2CO[C@@H]1CN(C)C(=O)Nc1ccc(F)cc1	none (no result: aDG glyco up, Cardio protect, Vif inh, N-glyco inh)
CCOC(=O)C(C)Sc1nc(-c2ccccn2)ncc1OC (configuration not stated)	ARNT-TACC3 inh 59.9
O=C(c1ccncc1)N1CCN(C(=O)c2ccco2)CC1	none
CN(C)C(=O)c1ccc(-c2ccc([C@@H]3[C@@H](C#N)N(C(=O)C4CCC4)[C@H]3CO)cc2)cc1	none (no result: aDG glyco up, Cardio protect, Vif inh, N-glyco inh)
CCCNC(=O)N1C[C@@H]2[C@H](c3ccccc31)[C@H](CO)N2Cc1cc(F)ccc1F	none (no result: aDG glyco up, Cardio protect, Vif inh, N-glyco inh)
